# KB-V1 cytotox = kills drug-selected multidrug resistant KB-V1 cells. Potency, µM (doses to about 46.1 µM), actives largely listed as cytotoxic. KB-V1 MDR cells viability, CellTiter-Glo, 72 h. hit rate 3.4% among 400,000. AID 1347076; note: nearly all actives have a fitted effect of over 60% in size
#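 In this primary screen, KB-V1 cells overexpressing P-gp are incubated with library compounds (lowest to highest concentration) for 72 h at 37 degrees C before a luminescent ATP viability read.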
# TDP1 cell noCPT = qHTS for Inhibitors of human tyrosyl-DNA phosphodiesterase 1 (TDP1): qHTS in cells in absence of CPT; hit rate 15% among 420,000; Potency, µM (top dose mostly 46.2 µM), for inactives: at the top dose activity change, negative = growth inhibition, most hits filed as inhibitors; DT40 Tdp1-/- hTDP1 cells, no CPT, ATP luminescence, 48 h; AID 686978, 2013; note: nearly all actives have a fitted effect of over 55% in size
#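 Chicken DT40 Tdp1-/- cells complemented with human TDP1, screened without camptothecin (DMSO vehicle only), 400 cells/well. Compounds pin-transferred, cells incubated at 37 °C for at least 48 hr. Growth read as ATP-dependent luminescence (CellTiter-Glo, 30 min at RT).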
# KB-3-1 tox = KB-3-1 parental cell cytotoxicity; KB-3-1 viability, CellTiter-Glo ATP luminescence, 72 h; hit rate 1.4% among 400,000; Potency, µM (doses to about 46.1 µM), most hits filed as cytotoxic; AID 1347075; note: nearly all actives have a fitted effect of over 60% in size
#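 Viability of parental KB-3-1 cells, measured by CellTiter-Glo luminescence, followed a 72 h incubation at 37 °C with pinned compounds in phenol-red-free DMEM containing 10% FBS.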
# DT40 TDP1 CPT = DT40-hTDP1 cell growth loss with CPT. hit rate 12% among 420,000. Potency, µM (doses to about 46.2 µM), inactives show at the top dose activity change, negative = growth inhibition, usual class: inhibitors. chicken DT40 Tdp1-/-;hTDP1 cells + 20 nM CPT, ATP luminescence, 48 h; note: nearly all actives have a fitted effect of over 55% in size
#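 Chicken DT40 Tdp1-/- cells complemented with human TDP1, 400 cells/well, exposed to compounds plus 20 nM camptothecin for at least 48 h at 37 C; viability read as ATP content by CellTiter-Glo luminescence.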
# HT1080 IDH1KD tx = HT-1080 IDH1 knockdown cell toxicity (counter line); HT-1080 IDH1 knockdown viability, ATP luminescence, 48 h; Potency, µM (titrated, usually from 46.1 µM), inactives show top-dose activity, negative = toxicity, most hits filed as cytotoxic; hit rate 2% among 360,000; AID 686971;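 note: 0% = DMSO wells and -100% = cell-free medium wells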
#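 Viability of IDH1-knockdown HT-1080 fibrosarcoma cells was assessed by CellTiter-Glo after 48 h at 37 °C with titrated compound; concentration-effect curves were classified by fit quality and response size.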
# HT1080-NT tox = kills 2HG-producing HT-1080-NT fibrosarcoma cells; HT-1080-NT fibrosarcoma viability, CellTiter-Glo ATP luminescence, 48 h; hit rate 1.6% among 360,000; AID 686970; Potency, µM (highest dose often 46.1 µM), for inactives: at the highest dose activity, negative = less viability, usual class: cytotoxic;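 note: NT is the 2HG producing partner of a matched IDH1 knockdown line; 0% = DMSO-treated cells and -100% = media-only wells without cells; nearly all actives have a fitted effect of over 55% in size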
#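 HT-1080-NT; 750 cells/well; 5% FBS RPMI; 48 h compound, 37 degrees C; CellTiter-Glo luminescence; curve fitting and curve-class assignment.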
# The depositor's hits bear a star; i = inactive; ? = inconclusive; nt = no result given; ! = not confirmed by another sample. Hits are enriched below; roughly 19% of the tested compounds scored in any of these assays. Calls come from the whole dose curve; as a rule, active = well fitted curve in the direction sought with a large enough effect; inconclusive = small, poorly fitted or top-dose-only effect, or another doubt; inactive = no such curve, though single readings can be large; an effect the other way counts as inactive or inconclusive. Unless noted, % is set by controls: 0 for no effect and ±100 for the full control effect; potency is the fitted concentration of half-maximal effect.
SMILES,KB-V1 cytotox,TDP1 cell noCPT,KB-3-1 tox,DT40 TDP1 CPT,HT1080 IDH1KD tx,HT1080-NT tox
O=C(NCCO)c1cn(C2CCN(Cc3c(F)cccc3Cl)CC2)nn1,nt,5%,nt,3%,nt,nt
CC1(C)CC(=O)C2=C(C1)c1c(ccc3ncccc13)NC2c1cccs1 (configuration not stated),5.8µM*,3.7µM*,3.7µM*,5.2µM*,4.1µM*,3.3µM*
Cn1c(COc2ccc(Cl)cc2)nnc1SCC(=O)NC1CCCC1,i,-3%,i,2%,0%,-1%
Cc1c(-c2ccccc2)[nH]n2c(=O)c3c(nc12)CCCC3,21µM*,-5%,i,1%,-2%,9%
CC(Sc1nc(-c2ccccc2)cc(C(F)(F)F)n1)C(=O)NCCN1CCOCC1 (configuration not stated),?,-14%,i,2%,5%,1%
COc1ccc(OC)c(CNc2nc3ccccc3n2CCN2CCCCC2)c1,4.1µM*,?,?,?,?,?
Cc1ccc(-c2cnc3c(Cl)c(C)nn3c2)cc1,12µM*,10µM*,?,21µM*,-26%,-8%
CCn1c(C)c(CCC(=O)O)c(=O)n2nc(-c3ccccc3OC)cc12,i,-5%,i,-22%,-1%,1%
Clc1cccc(CNCCCSc2nnnn2-c2ccccc2)c1,i,?,i,?,nt,nt
CCC(=O)N1CCc2cc(Br)cc(S(=O)(=O)CCC(=O)NCc3ccc(C)cc3)c21,i,0%,i,1%,nt,nt
CCCNC(=O)C1CCN(S(=O)(=O)c2ccc(-c3nn[nH]n3)cc2)CC1,i,0.01µM*,i,12µM*,-5%,1%
CCOC(=O)c1oc2ccc(S(=O)(=O)n3nc(-c4ccc(OC)cc4)cc3N)cc2c1C,?,2.9µM*,?,2.9µM*,-10%,12%
NC(=O)NOCc1cccc(Cl)c1,i,-7%,i,10%,22%,15%
Cc1ccccc1Cn1c(C)c(C(=O)NCC(C)C)sc1=O,i,?,i,?,?,?
COc1cccc(N2CCN(C(=O)c3c4c(nc5ccccc35)C(=O)N(C3CCCCC3)C4)CC2)c1,i,16µM*,i,21µM*,nt,nt
CC(=O)Nc1ccc(S(=O)(=O)c2ccc([N+](=O)[O-])cc2)cc1,i,?,i,?,5%,-4%
Cn1ccnc1SCc1nc2c(cnn2-c2ccccc2)c(=O)[nH]1,i,-19%,i,0%,5%,1%
CC(=O)Oc1ccc(C2=NN(c3ccccc3)C(c3ccccc3)C2)cc1 (configuration not stated),?,-6%,?,9%,?,16µM*
O=C(N/N=C/c1cccs1)/C(=C/c1ccccc1)NC(=O)c1ccccc1,?,-2%,i,1%,3%,0%
CC1=NN(Cc2ccccc2)C(=O)/C1=C\c1ccc(N(C)C)cc1,i,?,i,13µM*,-8%,-5%
COc1ccc(OC)c(CCNC(=O)c2ccc(CS(=O)Cc3cccc(Cl)c3)o2)c1 (configuration not stated),i,21µM*,i,23µM*,-8%,-20%
COc1ccc(-c2noc(-c3ccc(N4CCCC4)c([N+](=O)[O-])c3)n2)cc1,i,-22%,i,-21%,nt,nt
O=C1C2=C(NC(=S)NC2c2ccc(Cl)cc2)NC(c2ccc(Cl)cc2)N1c1ccc(Cl)cc1 (configuration not stated),?,?,16µM*,?,?,?
CCN1C(=O)[C@H]2[C@@H](c3ccc(-c4cccc(Cl)c4)c(OC)c3)N3CCC[C@@]3(C(=O)OC)[C@H]2C1=O,i,9.2µM*,?,13µM*,-11%,?
Cn1cc([N+](=O)[O-])c(C(=O)Nc2ccc(Br)cn2)n1,?,-6%,?,-19%,7.1µM*,11µM*
SMILES,KB-V1 cytotox,TDP1 cell noCPT,KB-3-1 tox,DT40 TDP1 CPT,HT1080 IDH1KD tx,HT1080-NT tox
Nc1cc(-c2ccc(OC(F)(F)F)cc2)nn1-c1ccc(Cl)c(Cl)c1,i,?,i,?,?,?
CCCc1nc(SCC(=O)Nc2ccc(N3CCOCC3)cc2)c2ccccc2n1,i,5.2µM*,i,?,-6%,-7%
CCc1ccc(CN(C)Cc2nc(Cc3ccc(OC)c(OC)c3)no2)nc1,?,?,i,16µM*,6%,-15%
CCCCC1=CC2=C(c3ccco3)C(=O)C(C)(OC(=O)c3ccc(OC)cc3)C(=O)C2=CN1CCc1ccccn1 (configuration not stated),?,9.2µM*,i,5.8µM*,4%,24%
O=C(Nc1ccc(N2CCN(C(=O)c3ccccc3)CC2)cc1)c1ccc([N+](=O)[O-])o1,?,1.8µM*,i,2.1µM*,?,7.3µM*
COc1ccc(CC(N)c2csc(NC(=O)NCCc3ccccc3)n2)cc1 (configuration not stated),i,?,i,?,?,?
Cc1ccc([C@H]2N[C@]3(CCCN(Cc4ccc(Cl)cc4)C3=O)[C@H]3C(=O)N(Cc4ccccc4)C(=O)[C@@H]23)cc1,i,?,?,?,-22%,-14%
CCOC(=O)c1c(-c2ccc(OC)cc2)csc1NC(=O)C1CCCO1 (configuration not stated),?,?,i,?,0%,-2%
COc1ccc2nc(C)cc(SCC(=O)N/N=C/c3ccccc3)c2c1,i,?,i,-14%,-10%,-10%
Cc1ccc2[nH]c(=O)c(CN(CCCN(C)C)C(=O)Nc3ccc(F)cc3)cc2c1,i,13µM*,i,?,1%,0%
O=S(=O)(c1cccc(-c2csc(N/N=C/c3ccco3)n2)c1)N1CCOCC1,i,13µM*,i,16µM*,?,-29%
Cc1ccc(-c2nc3scc(CCNC(=O)Cc4ccc(Cl)cc4)n3n2)cc1,i,18µM*,i,15µM*,nt,nt
CCSc1ncc(Cl)c(C(=O)Nc2ccccc2C)n1,i,1%,i,-11%,2%,-8%
CCOC(=O)c1ccccc1NC(=O)Cn1c(-c2nonc2N)nc2ccccc21,1.5µM*,0.92µM*,1µM*,0.82µM*,0.92µM*,?
CC(=O)Nc1nonc1-c1nnc(SCc2ccc(Cl)cc2)n1C,i,?,i,?,nt,nt
